The values below come from PubChem BioAssay (EPA / NIEHS).

Records with an inconclusive call do not appear. Activity calls are given as the source filed them. The calls were made as follows, unless noted: active = hit-call score of the fitted dose curve at least 0.9, where 1 is the maximum; inactive = score below 0.9.

Experiment [1] has as its target human Retinoid X Receptor beta (RXRb), RXRB (gene 6257) (UniProt P28702). Briefly: ATG_RXRb_TRANS: Attagene TRANS-FACTORIAL HepG2 Assay for human Retinoid X Receptor beta (RXRb) (AID 2283013; active = hit-call score of the fitted dose curve at least 0.9, where 1 is the maximum). Put shortly: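 Multiplexed TRANS reporter assay in HepG2; 24 h dosing; reporter mRNA by RT-PCR/CE fluorescence; gain-of-signal relative to DMSO.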
Experiment [2] addresses human Thyroid Receptor alpha (THRa1), THRA (gene 7067) (UniProt P10827). Briefly: ATG_THRa1_TRANS: Attagene TRANS-FACTORIAL HepG2 Assay for human Thyroid Receptor alpha (THRa1) (AID 2283014; active = hit-call score of the fitted dose curve at least 0.9, where 1 is the maximum). Put shortly:
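HepG2 cells transiently transfected with multiplexed GAL4-UAS reporter units for exogenous chimeric THRa1-Gal4; reporter mRNA measured 24 h after dosing by RT-PCR, 6-FAM labelling, HpaI digestion and capillary electrophoresis. Gain-of-signal fitted versus DMSO baseline.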

The target of experiment [3] is Retinoic acid receptor RXR-alpha (Homo sapiens) (UniProt P19793). In words: ATG_RXRa_TRANS: Attagene TRANS-FACTORIAL HepG2 Assay for human Retinoid X Receptor alpha (RXRa) (AID 2283012; active = hit-call score of the fitted dose curve at least 0.9, where 1 is the maximum). The method in brief:
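Cells (HepG2) carried transiently transfected GAL4-responsive reporter units. Following a 24 h chemical incubation, reporter mRNA induction was read via RT-PCR fragment analysis; DMSO served as negative control and baseline.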

Read-out in experiment [4]: E-selectin (Homo sapiens) (UniProt P16581)
In words: BSK_3C_Eselectin: BioMAP Diversity Plus: 3C Assay for Eselectin Biomarker Activity (AID 2283015).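 As to outcome: cell surface E-selectin protein quantified by ELISA 24 h after dosing.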 As to conditions: primary human endothelial cells (HUVEC); actives raise or lower the signal. Put shortly:
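Primary human umbilical vein endothelial cells (3C system) were dosed with chemical and cell-surface E-selectin measured by ELISA 24 h later. Bidirectional curve fitting used DMSO as negative control and baseline.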

Read-out in experiment [5]: Interleukin-1 alpha (IL1a), IL1A (gene 3552)
Briefly: BSK_BE3C_IL1a: BioMAP Diversity Plus: BE3C Assay for Interleukin-1 alpha (IL1a) Biomarker Activity (AID 2283016). As to conditions: primary human bronchial epithelial cells; actives raise or lower the signal. The method in brief:
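Cultures of primary human bronchial epithelial cells receive test chemical. After 24 h, IL-1a is quantified by ELISA, while parallel wells are fixed in TCA and SRB-stained for total protein. Changes in either direction are fitted relative to DMSO.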

Read-out in experiment [6]: Monocyte Chemoattractant Protein-1 (MCP1), CCL2 (gene 6347)
In words: BSK_3C_MCP1: BioMAP Diversity Plus: 3C Assay for Monocyte Chemoattractant Protein-1 (MCP1) Biomarker Activity (AID 2283017). As to conditions: primary human endothelial cells (HUVEC); actives raise or lower the signal. Put shortly:
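Primary human umbilical vein endothelial cells (3C system) were exposed to test chemical for 24 h, after which MCP-1 was quantified by ELISA. Activity was fitted bidirectionally against DMSO as negative control and baseline.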

Read-out in experiment [7]: Human Leukocyte Antigen - DR isotype (HLADR), HLA-DRA (gene 3122)
In words: BSK_3C_HLADR: BioMAP Diversity Plus: 3C Assay for Human Leukocyte Antigen - DR isotype (HLADR) Biomarker Activity (AID 2283019).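 As to outcome: ELISA of cell-surface HLA-DR on HUVEC 24 h after dosing.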 As to conditions: primary human endothelial cells (HUVEC); actives raise or lower the signal. The method in brief:
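Primary human umbilical vein endothelial cells (3C system) were dosed with compound and cell-surface HLA-DR was quantified by ELISA at 24 h. Activity was fitted bidirectionally against DMSO as negative control and baseline.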

Read-out in experiment [8]: Interleukin-8 (IL8), CXCL8 (gene 3576)
In words: BSK_3C_IL8: BioMAP Diversity Plus: 3C Assay for Interleukin-8 (IL8) Biomarker Activity (AID 2283020). As to conditions: primary human endothelial cells (HUVEC); actives raise or lower the signal. The method in brief: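 Human vascular endothelial cells (umbilical vein) in the 3C system; IL-8 level detected by ELISA at 24 h post-dose, with DMSO as baseline.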

Chain of human Thyroid Receptor alpha (THRa1), THRA (gene 7067) (P10827 whole entry, looked up, the tested form may be a part): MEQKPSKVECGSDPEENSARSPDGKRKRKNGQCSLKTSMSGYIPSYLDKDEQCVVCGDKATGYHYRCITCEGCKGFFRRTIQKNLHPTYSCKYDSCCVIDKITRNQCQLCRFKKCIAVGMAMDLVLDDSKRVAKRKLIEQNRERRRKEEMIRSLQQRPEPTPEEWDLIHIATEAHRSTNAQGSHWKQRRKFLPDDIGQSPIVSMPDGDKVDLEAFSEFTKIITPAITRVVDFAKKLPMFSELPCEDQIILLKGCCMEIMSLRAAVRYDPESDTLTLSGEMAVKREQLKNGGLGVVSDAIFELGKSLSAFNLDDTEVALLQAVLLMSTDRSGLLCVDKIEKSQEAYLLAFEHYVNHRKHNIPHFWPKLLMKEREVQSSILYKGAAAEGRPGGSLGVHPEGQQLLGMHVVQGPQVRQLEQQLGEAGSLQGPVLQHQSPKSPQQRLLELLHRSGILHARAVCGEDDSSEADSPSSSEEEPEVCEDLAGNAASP
Chain of Retinoic acid receptor RXR-alpha (Homo sapiens) (P19793 whole entry, looked up, the tested form may be a part): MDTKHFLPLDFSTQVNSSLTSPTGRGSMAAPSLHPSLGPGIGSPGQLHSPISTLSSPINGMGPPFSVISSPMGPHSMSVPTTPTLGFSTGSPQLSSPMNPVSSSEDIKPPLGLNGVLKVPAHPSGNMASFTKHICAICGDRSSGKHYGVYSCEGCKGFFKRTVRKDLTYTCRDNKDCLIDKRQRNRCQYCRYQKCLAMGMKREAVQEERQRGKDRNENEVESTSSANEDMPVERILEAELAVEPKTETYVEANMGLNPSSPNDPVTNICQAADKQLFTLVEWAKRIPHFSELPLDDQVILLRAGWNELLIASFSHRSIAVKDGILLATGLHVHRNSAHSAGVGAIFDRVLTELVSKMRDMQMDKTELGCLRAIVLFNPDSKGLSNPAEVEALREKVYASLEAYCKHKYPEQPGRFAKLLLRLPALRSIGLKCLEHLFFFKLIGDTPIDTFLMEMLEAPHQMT
Chain of human Retinoid X Receptor beta (RXRb), RXRB (gene 6257) (P28702 whole entry, looked up): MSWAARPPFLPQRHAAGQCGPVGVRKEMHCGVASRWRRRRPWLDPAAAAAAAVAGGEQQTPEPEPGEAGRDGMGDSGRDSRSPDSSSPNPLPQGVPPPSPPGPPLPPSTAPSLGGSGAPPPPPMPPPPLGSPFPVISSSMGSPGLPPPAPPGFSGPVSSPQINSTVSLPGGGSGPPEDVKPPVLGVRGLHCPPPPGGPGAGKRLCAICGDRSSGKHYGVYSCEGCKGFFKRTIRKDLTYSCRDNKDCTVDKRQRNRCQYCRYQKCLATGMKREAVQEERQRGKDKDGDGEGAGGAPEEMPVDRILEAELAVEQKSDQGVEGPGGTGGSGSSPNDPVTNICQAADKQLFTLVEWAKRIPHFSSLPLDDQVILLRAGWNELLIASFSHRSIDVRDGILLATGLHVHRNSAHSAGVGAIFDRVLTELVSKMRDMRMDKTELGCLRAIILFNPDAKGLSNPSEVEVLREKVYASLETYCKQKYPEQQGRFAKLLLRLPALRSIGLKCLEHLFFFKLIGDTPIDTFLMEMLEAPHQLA
Chain of E-selectin (Homo sapiens) (P16581 whole entry, looked up): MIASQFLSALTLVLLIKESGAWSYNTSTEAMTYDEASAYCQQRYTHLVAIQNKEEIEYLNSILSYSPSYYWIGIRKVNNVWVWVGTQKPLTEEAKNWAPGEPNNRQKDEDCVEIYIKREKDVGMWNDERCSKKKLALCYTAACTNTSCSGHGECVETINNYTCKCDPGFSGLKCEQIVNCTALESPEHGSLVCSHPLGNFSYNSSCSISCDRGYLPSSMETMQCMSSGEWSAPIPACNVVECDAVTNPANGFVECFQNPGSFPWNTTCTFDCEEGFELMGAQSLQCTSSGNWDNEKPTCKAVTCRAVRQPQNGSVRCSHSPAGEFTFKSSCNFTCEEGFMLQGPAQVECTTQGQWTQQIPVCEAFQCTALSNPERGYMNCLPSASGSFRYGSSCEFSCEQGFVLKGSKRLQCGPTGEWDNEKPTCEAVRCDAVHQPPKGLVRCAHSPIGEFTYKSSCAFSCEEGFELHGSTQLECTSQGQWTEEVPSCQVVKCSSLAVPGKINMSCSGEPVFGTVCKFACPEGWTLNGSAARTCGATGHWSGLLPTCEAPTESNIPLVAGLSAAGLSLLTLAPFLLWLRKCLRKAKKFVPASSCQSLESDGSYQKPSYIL

Consider `O=P(O)(O)O`, for which the compound was called inactive in experiment [1].

With `CC(C)c1ccccc1O`, in experiment [1], the AC50 (as a rule, the concentration at which the activity in the assay is half-maximal) was 75.5 µM (active). Moreover, the result in experiment [2] was inactive.

As to `CCC(C)c1cc([N+](=O)[O-])cc([N+](=O)[O-])c1OC(=O)OC(C)C` (stereo not given), the AC50 is 32.6 µM (active) in experiment [3]; 17.9 µM (active) in experiment [4]; 25.4 µM (active) in experiment [5]; 29.5 µM (active) in experiment [6]; 9.38 µM (active) in experiment [7]; 34.1 µM (active) in experiment [8]. Further, the compound was called inactive in experiment [2].

Turning to `CC[N+](C)(CC)CC`, the result in experiment [3] and in experiment [2] was inactive.

As to `C=COCCOCCOC=C`, the compound was classed as inactive in experiment [1].

In the case of `CCc1ccc(O)c(OC)c1`, the compound was classed as inactive in experiment [1].

As to `CC(C)CCCCCCc1ccc(OCCOCCO)cc1`, the outcome in experiment [1] was inactive.

`Cc1[nH]c(=O)c(C#N)cc1-c1ccncc1`: the compound was called inactive in experiment [3] and in experiment [2].

On to `CCCC(=O)c1ccccc1`, for which the compound was classed as inactive in experiment [3] and in experiment [2].

Take `C1CCCCC1`: in experiment [1], the outcome was inactive.

Turning to `CCCCCCCC/C=C\CCCCCCCC(=O)OCC`, the compound was called inactive in experiment [1].

On to `CC(C)(N=C=O)c1cccc(C(C)(C)N=C=O)c1`, for which the compound was called inactive in experiment [3], in experiment [4], in experiment [5], in experiment [6], in experiment [7] and in experiment [8].

Consider `CN(C)c1cccc(O)c1`, for which the call in experiment [1] was inactive.

`CN(C)C(=O)Nc1ccc(Oc2ccc(Cl)cc2)cc1`: the outcome in experiment [3], in experiment [2], in experiment [7] and in experiment [8] was inactive. The values for the AC50 in experiment [4], in experiment [5] and in experiment [6] were 20 µM (active), 3.97 µM (active) and 3.97 µM (active), respectively.

As for `c1ccc2cc(Nc3ccc(Nc4ccc5ccccc5c4)cc3)ccc2c1`, the call in experiment [3], in experiment [2], in experiment [4], in experiment [6], in experiment [7] and in experiment [8] was inactive. In addition, in experiment [5], the AC50 is 0.147 µM (active).

Turning to `C=C[Si]1(C)O[Si](C)(C=C)O[Si](C)(C=C)O[Si](C)(C=C)O1` (stereo not given), in experiment [1], the half-maximal activity concentration (AC50) was 8 µM (active).

In the case of `C[C@H]1O[C@@H](O[C@H]2[C@@H](O)C[C@H](O[C@H]3[C@@H](O)C[C@H](O[C@H]4CC[C@@]5(C)[C@H](CC[C@@H]6[C@@H]5C[C@@H](O)[C@]5(C)[C@@H](C7=CC(=O)OC7)CC[C@]65O)C4)O[C@@H]3C)O[C@@H]2C)C[C@H](O)[C@@H]1O`, the outcome in experiment [3] and in experiment [2] was inactive.

As for `COc1ccc(CCN2CCC(Nc3nc4ccccc4n3Cc3ccc(F)cc3)CC2)cc1`, the compound was called inactive in experiment [3], in experiment [2] and in experiment [5]. Also, the AC50 in experiment [4] is 5 µM (active); in experiment [6], 3.54 µM (active); in experiment [7], 6.77 µM (active); in experiment [8], 2.66 µM (active).

With `CC(C)(C)CC(C)(C)c1ccc(OCCOCC[N+](C)(C)Cc2ccccc2)cc1`, the compound was called inactive in experiment [3] and in experiment [2]. Further, the half-maximal activity concentration (AC50) in experiment [4] was 6.62 µM (active); in experiment [5], 7.26 µM (active); in experiment [6] it was 5 µM (active); in experiment [7], 5 µM (active); in experiment [8] it was 5 µM (active).

Consider `COC(=O)c1ccc([N+](=O)[O-])cc1`, for which the call in experiment [1] and in experiment [2] was inactive.

For `CCCCN(CCCC)C(=O)N(CCCC)CCCC`, the outcome in experiment [3] and in experiment [2] was inactive. Further, the concentration at half-maximal activity (AC50) in experiment [4] was 6.65 µM (active); in experiment [5], 8.05 µM (active); in experiment [6], 8.46 µM (active); in experiment [7], 6.8 µM (active); in experiment [8], 4.98 µM (active).

Consider `CCCCC(CC)C(=O)OC(C)C` (stereo not given), for which the call in experiment [1] and in experiment [2] was inactive.

In the case of `COC(CC(C)CCCC(C)(C)O)OC` (stereo not given), the outcome in experiment [1] was inactive.

With `CCC(C)S` (stereo not given), in experiment [1], the compound was called inactive.

Regarding `C=C(C)C1CC=C(C)C(=O)C1` (stereo not given), the call in experiment [1] was inactive.

Take `C#CC(C)N(C)C(=O)Nc1ccc(Cl)cc1` (stereo not given): the compound was called inactive in experiment [1] and in experiment [2].

Turning to `CCCCCCCCCCCCS(=O)(=O)Cl`, the compound was classed as inactive in experiment [1].

Consider `CN1C(=O)c2ccccc2C1=O`, for which, in experiment [1], the result was inactive.

`C=C(C)C(=O)OCC(CC)(COC(=O)C(=C)C)COC(=O)C(=C)C`: the figures for the AC50 in experiment [4] and in experiment [7] were 26.3 µM (active) and 19.7 µM (active), respectively. Further, the outcome in experiment [5], in experiment [6] and in experiment [8] was inactive.

`C=C(C)C(=O)OCCOCCOCCOC(=O)C(=C)C`: the result in experiment [4], in experiment [5], in experiment [6], in experiment [7] and in experiment [8] was inactive.

As for `CSCCC=O`, the call in experiment [1], in experiment [4], in experiment [5], in experiment [6], in experiment [7] and in experiment [8] was inactive.

Take `Cc1cc(S(=O)(=O)O)ccc1N=Nc1c(O)ccc2ccccc12`: the call in experiment [1] and in experiment [2] was inactive.

Regarding `C=C(C)CNCC`, the compound was classed as inactive in experiment [1] and in experiment [2].

Take `CCCCC(CC)COC(C)=O` (stereo not given): the compound was classed as inactive in experiment [1] and in experiment [2].

In the case of `C[C@@H]1CCN(C(=O)[C@H](CCCN=C(N)N)NS(=O)(=O)c2cccc3c2NC[C@H](C)C3)[C@@H](C(=O)O)C1`, the outcome in experiment [4], in experiment [5], in experiment [6], in experiment [7] and in experiment [8] was inactive.

With `C=C(C#N)C(=O)OCC`, in experiment [2], the result was inactive.

As for `CC=Cc1ccc(OCC)c(O)c1`, the outcome in experiment [1], in experiment [2], in experiment [4], in experiment [5], in experiment [6] and in experiment [7] was inactive. The result in experiment [8] was inactive.

Turning to `CC(=O)Nc1ccc(C(=O)CCl)cc1`, the compound was classed as inactive in experiment [1] and in experiment [2]. Besides, the AC50 is 7.26 µM (active) in experiment [4]; 14.9 µM (active) in experiment [5]; 11.2 µM (active) in experiment [6]; 5.06 µM (active) in experiment [7]; 20 µM (active) in experiment [8].

On to `Cc1occc(=O)c1OC(=O)C(C)C`, for which the compound was classed as inactive in experiment [2].

`O=C(O)COCC(=O)O`: the compound was called inactive in experiment [1] and in experiment [2].

For `NCC1CCCC(CN)C1` (stereo not given), the compound was classed as inactive in experiment [2].

Regarding `Cc1cccc(Nc2ccccc2)c1`, the AC50 in experiment [1] was 28 µM (active). Moreover, the outcome in experiment [2] was inactive.
